Consider 40 molecules from PubChem BioAssay (NCI).

SMILES strings stand for the structures. The panel holds about 83,000 compounds, 20% with a hit somewhere; the sample as a whole holds those more often.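 Assay: single dose, 48 h. Readout: percent growth (0 = no net growth; negative = cell death). Active: <10.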 Values without a mark were called inactive. Calls of active or inactive are those of the source.

For the assay, the system named is MDA-MB-435 melanoma. Description: NCI-60 one-dose screen, 48 h (100 = growth as untreated, 0 = no growth, -100 = all killed). The following applies: 10 µM unless noted. How it is done: Growth inhibition of the MDA-MB-435 human Melanoma tumor cell line is measured as a screen for anti-cancer activity. Cells are grown in 96 well plates and exposed to the test compound for 48 hours. Compounds are tested at a single concentration, which is 10^-5 M for most compounds. The reported endpoint is percent growth (GI% or GIPRCNT), where numbers from 0 - 100% represent growth inhibition, and numbers from -100% - 0 represent cell death. For example, a value of 40 represents 60% growth inhibition. A value of 0 means no net growth occurred over the course of the experiment. A value of -40 indicates 40% of cells at the beginning of the experiment died by the end of the experiment. A value of -100 means all cells are dead at the end of the experiment.
NCI-60 Human Tumor Cell Lines Screen was performed using the standard one-dose NCI protocol, which is described in more detail at https://dtp.cancer.gov/discovery_development/nci-60/default.htm.
Compounds with GIPRCNT values below 10 were considered active. Activity score was based on GIPRCNT using the following formula: […]
Score is 0 for GIPRCNT values of 100 or above, 50 for GIPRCNT values of 0, and 100 for GIPRCNT values of -100.
For `CCOc1ncc([N+](=O)[O-])c(OCC)n1`, the growth is 124%.

Regarding `CCOC(=O)c1c(C)nc2ccccc2c1/C=C/c1ccc(F)cc1`, the growth was 78.7%.

With `Cc1nc2sc(C(=O)Nc3cccc(Cl)c3C)c(N)c2cc1C(=O)/C=C/c1ccccc1`, the growth was -26.3% (active).

For the molecule `COc1ccc(N=C2NN=C(c3c[nH]c4ccccc34)CS2)cc1OC`, the growth was -8.16% (active).

With `O=c1c2ccccc2n(C[C@H]2CO2)c2ccccc12`, the growth is -61.5% (active).

As to `O=C(Cc1ccc(/C=C/C(=O)c2ncc[nH]2)cc1)Nc1cc(F)c(F)c(F)c1`, the growth was 51.2%.

In the case of `C[C@@H]1CN(c2cnc(C(=O)Nc3cc(F)cc4cccnc34)cn2)C[C@H](C)N1`, the growth is 97%.

Regarding `COc1ccc(C/C(C)=C(\c2ccc(Cl)cc2)c2ccc(OCCCN(C)C)cc2)cc1`, the growth is 82.6%.

With `O=C(O)CC(C(=O)O)/C(=C\c1ccccc1)c1ccccc1` (stereo not given), the growth is 115%.

Take `COc1ccc(Cl)cc1Nc1nc(C(F)(F)F)ccc1C(=O)N/N=C/c1ccc([N+](=O)[O-])cc1`: the growth is 15.9%.

Take `O=C(c1ccc(Br)cc1)C(Br)C(c1ccc(Cl)cc1)C(c1ccccc1)[N+](=O)[O-]` (stereo not given): the growth was 95.9%.

For the molecule `CN(C)CCC(=O)C1CC1`, the growth is 105%.

Take `O=C(/C=C/c1ccccc1)N(C1CCCCC1)C1CCCCC1`: the growth is 99%.

On to `COCCn1cc(-c2nc(-c3cc4cccnc4n3C)cs2)c2ccccc21`, for which the growth was 6.84% (active).

`C=C(C)[C@@H]1CC[C@]2(C(=O)Nc3ccccn3)CC[C@]3(C)[C@H](CC[C@@H]4[C@@]5(C)CCCNC(C)(C)[C@@H]5CC[C@]43C)[C@@H]12`: the growth was 2.12% (active).

Regarding `CN(C)/C(N)=N/N=C(\c1ccccc1)c1ccccn1`, the growth was 113%.

As for `O=c1oc2c(cnc3ccccc32)cc1-c1cccc(Cl)c1`, the growth was 97%.

Take `COc1cc(/C=C/C(=O)c2cc(OC)c(OC)c(OC)c2)ccc1Oc1nc2c(c(=O)n(C)c(=O)n2C)n1C`: the growth is -44% (active).

As for `O=C(/C=C/c1cccc(Oc2ccccc2)c1)c1ccc(Nc2nc(Nc3ccc(F)cc3)nc(Nc3ccc(Cl)cc3)n2)cc1`, the growth was 112%.

For `CS(=O)/C(C#N)=C\C=C\c1cccc(Cl)c1` (stereo not given), the growth is 5.01% (active).

Regarding `N#CC1=C(N)Oc2c(sc3c(F)cccc23)C1c1ccc([N+](=O)[O-])cc1` (stereo not given), the growth was -28.7% (active).

With `O=C(/C=C/C12c3ccccc3C(c3ccccc31)C1C(=O)NC(=O)C12)c1ccc(I)cc1` (stereo not given), the growth is 31.2%.

As for `CN1C(=O)/C(=C/c2ccc(C(=O)Nc3ncc(Cc4cccc(C(F)(F)F)c4)s3)cc2)SC1=S`, the growth was -27.2% (active).

For `C=C1C(=O)O[C@H]2[C@H]1CC/C(COC(=O)C(=O)c1c[nH]c3ccc(Cl)cc13)=C\CC[C@@]1(C)O[C@@H]21`, the growth is -96.4% (active).

`Cc1cc(N2CCN(CC(=O)Nc3ccc4c(ccn4Cc4ccccc4)c3)CC2)nc(N2CCOCC2)n1`: the growth is 92.9%.

As to `CN(C)CCC(CCN(C)C)(C(=O)O)c1ccccc1`, the growth was 106%.

Turning to `C[C@H](c1nc2ccc(C#N)cc2[nH]1)[C@H]1CC[C@H]2[C@@H]3CCC4=CC(=O)CC[C@]4(C)[C@H]3CC[C@]12C`, the growth is 84.2%.

Consider `COc1ccc(C(=O)Nc2ncc(Cc3ccc(Cl)cc3)s2)cc1`, for which the growth is 2.35% (active).

Consider `c1ccc(Nc2nc3c(s2)CCc2c[nH]cc2-3)nc1`, for which the growth was 110%.

As for `NS(=O)(=O)c1ccc(C(=O)NN2C(=O)c3ccccc3C2=O)cc1`, the growth was 103%.

With `c1cc(OCCN2CCCCC2)ccc1CNc1ccc2nc(CCC3CCCCC3)[nH]c2c1`, the growth was -54.2% (active).

As to `COc1cc(-c2cc(-c3ccc(Nc4nc(Nc5ccc(Cl)cc5)nc(Nc5ccc(Cl)cc5)n4)cc3)no2)cc(OC)c1OC`, the growth was 71.5%.

With `c1csc(-c2cn3nc(-c4c[nH]c5ccccc45)sc3n2)c1`, the growth was -38.4% (active).

In the case of `S=c1ccnc[nH]1`, the growth is 113%.

With `C=CC(CC(c1ccccc1)(c1ccccc1)c1ccccc1)N(CC)CC` (stereo not given), the growth is 79.2%.

For `CNC(=O)Nc1ccc(-c2ccc3ncnc(Nc4cccc(Cl)c4)c3c2)cc1`, the growth is 64%.

For the molecule `COc1cc(/C=C/C(=O)N2CCN(C(=O)c3cc(OC)c(OC)c(OC)c3)CC2)ccc1OCCCOc1cc2c(cc1OC)C(=O)N1CCC[C@H]1C=N2`, the growth was -66.4% (active).

Take `CCN(CC)CCCC(Cc1ccccc1)Nc1c2ccc(Cl)cc2nc2ccc(OC)cc12` (stereo not given): the growth was -66.5% (active).

For the molecule `O=C(/C=C/c1ccccc1Cl)c1cccc(OCCCCOc2cccc(C(=O)/C=C/c3ccccc3Cl)c2)c1`, the growth was 106%.

For `CCOC(=O)C(CCN(C)C)c1ccccc1` (stereo not given), the growth is 107%.
